In PubChem BioAssay (NCI):
This is part of a sample that, as a whole, favours compounds with a hit. Of some 79,000 tested, about 15% had one in any assay. A number with no mark means an inactive call. The source made the active and inactive calls. No stated cut-off is given here; in the data, active means growth inhibition above about 70%; inactive means the rest.

Legend:
[1] = NCI Yeast Anticancer Drug Screen. Data for the wt1 strain (AID 149);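 further: 0% = growth of vehicle-treated wt1 cultures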; conditions: S. cerevisiae wt1 strain (SPY 50644) growth inhibition, stronger effect = higher value
In short: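 Yeast wt1 strain exposed to compounds; growth inhibition measured relative to vehicle-treated controls.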

[2] = NCI Yeast Anticancer Drug Screen. Data for the rad50EPP+ strain (AID 151);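 further: 0% = growth of vehicle-treated control cultures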; conditions: S. cerevisiae rad50 mutant strain, stronger effect = higher value
In short: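 Genetically defined yeast (rad50EPP+, DNA damage repair alteration) is grown with compound, and inhibition of growth is expressed relative to vehicle-treated controls.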

[3] = NCI Yeast Anticancer Drug Screen. Data for the mgt1 strain (AID 153); conditions: S. cerevisiae mgt1 mutant growth inhibition, stronger effect = higher value
In short: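 In the mgt1 strain, test compounds were added and growth inhibition was determined relative to vehicle-treated controls.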

[4] = NCI Yeast Anticancer Drug Screen. Data for the rad50 strain (AID 155);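 further: 0% = growth of vehicle-only cultures of the same strain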; conditions: S. cerevisiae rad50 strain growth inhibition, stronger effect = higher value
In short: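 Yeast carrying a defined DNA repair defect were exposed to test compounds, and growth was compared with vehicle-treated controls to give percent inhibition.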

[5] = NCI Yeast Anticancer Drug Screen. Data for the mec2-1 strain (AID 157); conditions: S. cerevisiae mec2-1 strain, stronger effect = higher value
In short: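 Each compound was tested on mec2-1 yeast, a strain altered in DNA damage repair or cell cycle control. Growth inhibition is reported relative to vehicle.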

[6] = NCI Yeast Anticancer Drug Screen. Data for the rad14 strain (AID 159);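 further: 0% = growth of vehicle-treated control cultures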; conditions: S. cerevisiae rad14 strain growth inhibition, stronger effect = higher value
In short: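 Yeast cells carrying a defined DNA-repair defect were exposed to compounds, and growth inhibition was calculated relative to vehicle-treated control cultures.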

[7] = NCI Yeast Anticancer Drug Screen. Data for the sgs1 mgt1 strain (AID 161);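 further: 0% = growth of cultures given vehicle only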; conditions: S. cerevisiae sgs1 mgt1 strain, stronger effect = higher value
In short: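 Read-out: growth inhibition vs vehicle controls. Cells: mutant yeast strain deficient in DNA damage repair.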

[8] = NCI Yeast Anticancer Drug Screen. Data for the CLN2oe strain (AID 163);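 further: 0% = growth of vehicle-only control cultures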; conditions: S. cerevisiae CLN2oe strain, stronger effect = higher value
In short: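 First, the altered yeast strain was treated with each compound; second, its growth was measured; finally, inhibition was derived by comparison with vehicle controls.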

[9] = NCI Yeast Anticancer Drug Screen. Data for the cln2 rad14 strain (AID 165);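 further: 0% = growth equal to vehicle treated cultures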; conditions: S. cerevisiae cln2 rad14 strain, stronger effect = higher value
In short: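 Test compounds were added to cln2 rad14 yeast cultures; inhibition of growth was then determined by comparison with vehicle treatment.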

[10] = NCI Yeast Anticancer Drug Screen. Data for the bub3 strain (AID 167); conditions: S. cerevisiae bub3 mutant strain, stronger effect = higher value
In short: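 Compounds were applied to a genetically altered yeast strain carrying a cell-cycle control defect. Growth inhibition was scored against vehicle-treated controls.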

[11] = NCI Yeast Anticancer Drug Screen. Data for the wt2 strain (AID 169);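 further: 0% = growth of vehicle-treated yeast cultures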; conditions: S. cerevisiae wt2 strain growth inhibition, stronger effect = higher value
In short: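 The panel's yeast strains carry defined changes in DNA repair or cell cycle genes. Each strain is grown with compound, and growth loss is scored relative to vehicle.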

[12] = NCI Yeast Anticancer Drug Screen. Data for the mlh1 strain (AID 171);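 further: 0% = growth of vehicle-treated control cultures of the same strain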; conditions: S. cerevisiae mlh1 strain growth inhibition, stronger effect = higher value
In short: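 Inhibition values reflect reduced yeast growth in the presence of compound, referenced to vehicle controls, using a strain chosen for its alteration in DNA repair or cell cycle control.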

[13] = NCI Yeast Anticancer Drug Screen. Data for the sgs1 strain (AID 173);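 further: 0% = growth of vehicle-only control cultures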; conditions: S. cerevisiae sgs1 mutant, stronger effect = higher value
In short: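 Vehicle-treated cultures served as reference for growth inhibition of a yeast strain altered in DNA damage repair or cell cycle control after compound exposure.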

[14] = NCI Yeast Anticancer Drug Screen. Data for the mlh1 rad18 strain (AID 175); conditions: S. cerevisiae mlh1 rad18 strain growth inhibition, stronger effect = higher value
In short: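 Inhibition values reflect reduced growth of mutant yeast versus vehicle-treated controls following compound exposure; the mutations affect DNA damage repair.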

[15] = NCI Yeast Anticancer Drug Screen. Data for the rad18 strain (AID 177); conditions: S. cerevisiae rad18 mutant growth inhibition, stronger effect = higher value
In short: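 Steps: expose repair-mutant yeast to compound; measure growth; express as inhibition relative to vehicle control.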

[16] = at 5.0 µM (retest, dose inferred, filed as 0.5)
[17] = at 50.0 µM (retest, dose inferred, filed as 5.0)

CSc1s[s+]c(SC)c1-c1ccccc1
growth inhibition ([1]; at 1.2 µM): 5% | growth inhibition ([1]; at 3.7 µM): 15% | growth inhibition ([1]; at 11.0 µM): 18% | growth inhibition ([1]; at 33.0 µM): 49% | growth inhibition ([1]; at 100.0 µM): 65% | growth inhibition ([2]; at 1.2 µM): 14% | growth inhibition ([2]; at 3.7 µM): 10% | growth inhibition ([2]; at 11.0 µM): 61% | growth inhibition ([2]; at 33.0 µM): 93% (active) | growth inhibition ([2]; at 100.0 µM): 89% (active) | growth inhibition ([3]; at 1.2 µM): 13% | growth inhibition ([3]; at 3.7 µM): 28% | growth inhibition ([3]; at 11.0 µM): 25% | growth inhibition ([3]; at 33.0 µM): 59% | growth inhibition ([3]; at 100.0 µM): 76% (active) | growth inhibition ([4]; at 1.2 µM): -3% | growth inhibition ([4]; at 3.7 µM): 2% | growth inhibition [4, 16]: 28% | growth inhibition ([4]; at 11.0 µM): 11% | growth inhibition ([4]; at 33.0 µM): 58% | growth inhibition [4, 17]: 46% | growth inhibition ([4]; at 50.0 µM): 72.3% (active) | growth inhibition ([4]; at 100.0 µM): 68% | growth inhibition ([5]; at 1.2 µM): 7% | growth inhibition ([5]; at 3.7 µM): -5% | growth inhibition [5, 16]: 48% | growth inhibition ([5]; at 11.0 µM): 1% | growth inhibition ([5]; at 33.0 µM): 51% | growth inhibition [5, 17]: 52% | growth inhibition ([5]; at 50.0 µM): 60.6% | growth inhibition ([5]; at 100.0 µM): 59% | growth inhibition ([6]; at 1.2 µM): -31% | growth inhibition ([6]; at 3.7 µM): -23% | growth inhibition ([6]; at 11.0 µM): -21% | growth inhibition ([6]; at 33.0 µM): 21% | growth inhibition ([6]; at 100.0 µM): 59% | growth inhibition [7, 16]: -6% | growth inhibition [7, 17]: 73% (active) | growth inhibition ([8]; at 1.2 µM): 9% | growth inhibition ([8]; at 3.7 µM): 12% | growth inhibition ([8]; at 11.0 µM): 4% | growth inhibition ([8]; at 33.0 µM): 34% | growth inhibition ([8]; at 100.0 µM): 42% | growth inhibition [9, 16]: 26% | growth inhibition [9, 17]: 59% | growth inhibition ([10]; at 1.2 µM): 9% | growth inhibition ([10]; at 3.7 µM): 12% | growth inhibition [10, 16]: 36% | growth inhibition ([10]; at 11.0 µM): 24% | growth inhibition ([10]; at 33.0 µM): 66% | growth inhibition [10, 17]: 72% (active) | growth inhibition ([10]; at 100.0 µM): 75% (active) | growth inhibition ([11]; at 1.2 µM): -26% | growth inhibition ([11]; at 3.7 µM): -19% | growth inhibition ([11]; at 11.0 µM): -34% | growth inhibition ([11]; at 33.0 µM): 39% | growth inhibition ([11]; at 100.0 µM): 68% | growth inhibition ([12]; at 1.2 µM): -35% | growth inhibition ([12]; at 3.7 µM): -23% | growth inhibition ([12]; at 11.0 µM): -14% | growth inhibition ([12]; at 33.0 µM): 52% | growth inhibition ([12]; at 100.0 µM): 13% | growth inhibition ([13]; at 1.2 µM): -20% | growth inhibition ([13]; at 3.7 µM): -29% | growth inhibition ([13]; at 11.0 µM): -15% | growth inhibition ([13]; at 33.0 µM): 47% | growth inhibition ([13]; at 100.0 µM): 70% (active) | growth inhibition [14, 16]: 34% | growth inhibition [14, 17]: 56% | growth inhibition ([14]; at 50.0 µM): 71.8% (active) | growth inhibition ([15]; at 1.2 µM): 3% | growth inhibition ([15]; at 3.7 µM): 14% | growth inhibition ([15]; at 11.0 µM): 22% | growth inhibition ([15]; at 33.0 µM): 63% | growth inhibition ([15]; at 100.0 µM): 73% (active)

Cn1ncc2cc3c(Nc4ccc(Cl)cc4)cccc3nc21
growth inhibition ([1]; at 1.2 µM): 0% | growth inhibition ([1]; at 3.7 µM): -2% | growth inhibition ([1]; at 11.0 µM): -2% | growth inhibition ([1]; at 33.0 µM): 0% | growth inhibition ([1]; at 100.0 µM): 12% | growth inhibition ([2]; at 1.2 µM): 0% | growth inhibition ([2]; at 3.7 µM): 1% | growth inhibition ([2]; at 11.0 µM): 2% | growth inhibition ([2]; at 33.0 µM): 7% | growth inhibition ([2]; at 100.0 µM): 36% | growth inhibition ([3]; at 1.2 µM): -1% | growth inhibition ([3]; at 3.7 µM): 0% | growth inhibition ([3]; at 11.0 µM): -4% | growth inhibition ([3]; at 33.0 µM): -3% | growth inhibition ([3]; at 100.0 µM): 9% | growth inhibition ([4]; at 1.2 µM): 2% | growth inhibition ([4]; at 3.7 µM): 5% | growth inhibition [4, 16]: 25% | growth inhibition ([4]; at 11.0 µM): 10% | growth inhibition ([4]; at 33.0 µM): 42% | growth inhibition [4, 17]: 83% (active) | growth inhibition ([4]; at 50.0 µM): 59.9% | growth inhibition ([4]; at 100.0 µM): 95% (active) | growth inhibition ([5]; at 1.2 µM): -5% | growth inhibition ([5]; at 3.7 µM): -7% | growth inhibition [5, 16]: 0% | growth inhibition ([5]; at 11.0 µM): -3% | growth inhibition ([5]; at 33.0 µM): -4% | growth inhibition [5, 17]: 5% | growth inhibition ([5]; at 50.0 µM): 8.6% | growth inhibition ([5]; at 100.0 µM): 6% | growth inhibition [7, 16]: -1% | growth inhibition [7, 17]: -2% | growth inhibition ([7]; at 50.0 µM): -10.4% | growth inhibition ([8]; at 1.2 µM): -5% | growth inhibition ([8]; at 3.7 µM): -4% | growth inhibition ([8]; at 11.0 µM): -5% | growth inhibition ([8]; at 33.0 µM): -3% | growth inhibition ([8]; at 100.0 µM): -6% | growth inhibition [9, 16]: -11% | growth inhibition [9, 17]: 1% | growth inhibition ([9]; at 50.0 µM): -6% | growth inhibition ([10]; at 1.2 µM): -3% | growth inhibition ([10]; at 3.7 µM): -5% | growth inhibition [10, 16]: -7% | growth inhibition ([10]; at 11.0 µM): -7% | growth inhibition ([10]; at 33.0 µM): -11% | growth inhibition [10, 17]: 1% | growth inhibition ([10]; at 50.0 µM): 44.6% | growth inhibition ([10]; at 100.0 µM): -7% | growth inhibition ([11]; at 1.2 µM): -1% | growth inhibition ([11]; at 3.7 µM): -2% | growth inhibition ([11]; at 11.0 µM): -2% | growth inhibition ([11]; at 33.0 µM): -2% | growth inhibition ([11]; at 100.0 µM): 20% | growth inhibition ([13]; at 1.2 µM): -2% | growth inhibition ([13]; at 3.7 µM): -2% | growth inhibition ([13]; at 11.0 µM): -3% | growth inhibition ([13]; at 33.0 µM): 0% | growth inhibition ([13]; at 100.0 µM): 42% | growth inhibition [14, 16]: -2% | growth inhibition [14, 17]: 7% | growth inhibition ([14]; at 50.0 µM): 2.05% | growth inhibition ([15]; at 1.2 µM): -2% | growth inhibition ([15]; at 3.7 µM): -4% | growth inhibition ([15]; at 11.0 µM): -3% | growth inhibition ([15]; at 33.0 µM): -2% | growth inhibition ([15]; at 100.0 µM): 52%
